From PubChem BioAssay AID720706 (Broad Institute, 2013)
The campaign covered roughly 350,000 compounds. About 5,500 (1.6%) were called active.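 How the source made its calls: active means significant combined selectivity score with lowered wild-type GFP, culture density cut under 30%, mutant RFP and density less affected; inactive means any of these conditions unmet.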 This excerpt belongs to a sample that is enriched for actives.

experiment: reduced GFP signal of wild-type E. coli, primary screen, bacterial rRNA inhibitor project, GFP/RFP fluorescence, OD600, single point (AID 720706); settings: E. coli WT GFP vs humanized-ribosome RFP mutants, 24 h; GFP signal change (wild-type ribosome): stronger effect = lower value, DMSO median 0, no signal -100; OD600 change: measured here: OD600 growth, DMSO median 0, no signal -100; RFP signal change: measured here: RFP humanized mutant strains, DMSO median 0, no signal -100, concentration not given here

| SMILES | GFP signal change (wild-type ribosome) | OD600 change [%] | RFP signal change [%] |
| --- | --- | --- | --- |
| CCN(CC)CCN(C(=O)c1ccc(N2C(=O)CCC2=O)cc1)c1nc2cc3c(cc2s1)OCO3 | 4.92% (inactive) | -10.9 | -4.79 |
| C[C@@H]1CN([C@H](C)CO)C(=O)c2cc(-c3ccc(F)cc3)cnc2O[C@@H]1CN(C)Cc1ccc(C(=O)O)cc1 | -4.64% (inactive) | 1.8 | -8.48 |
| CC1CCc2[nH]c3ccc(C(=O)N(C)CC(=O)Nc4cccc(F)c4)cc3c2C1 (stereo not drawn) | -34% (inactive) | -74.6 | -1.58 |
| Cc1ccc(SC(C)C(=O)NCc2ccc(F)cc2)cc1 (stereo not drawn) | 7.25% (inactive) | 3.19 | -0.85 |
| O=S1(=O)c2ccc(Br)cc2-n2nncc2CN1Cc1cccc(Cl)c1 | -5.88% (inactive) | -16.9 | -5.12 |
| Fc1cccc2ncnc(OCc3ccccc3)c12 | -30.9% (active) | -18 | -2.44 |
| Cc1cc(C)c(C#N)c(Nc2cccc(Br)c2)n1 | 11.7% (inactive) | 6.25 | 3.63 |
| CCCNC(=O)N(C)C[C@@H]1Oc2ncc(-c3cccc(C#N)c3)cc2C(=O)N([C@@H](C)CO)C[C@@H]1C | 5.65% (inactive) | 14.1 | -4.23 |
| CCCN(CC1CC1)C(=S)NC(=O)c1ccccc1Br | -22.1% (active) | -12 | -8.89 |
| COc1ccccc1C#Cc1ccc2c(c1)O[C@@H](CN(C)Cc1cncnc1)[C@H](C)CN([C@@H](C)CO)S2(=O)=O | -12.1% (inactive) | -13.6 | 10 |
| CC=Cc1ccc2n(c1=O)C[C@@H]1[C@@H](CO)[C@H](C(=O)NCCc3ccccc3)N(C(C)=O)[C@H]21 (mixture of isomers) | 0.861% (inactive) | 2.27 | -0.668 |
| CN(CCOc1ccc(CC2SC(=O)NC2=O)cc1)c1ccccn1 (stereo not drawn) | -18.5% (active) | -19.1 | 5.83 |
| CN1[C@@H]2c3ccc(-c4ccc(F)cc4)c(=O)n3C[C@H]1[C@H](CO)[C@H]2C(=O)NC1CCC1 | 0.894% (inactive) | -1.58 | -1.53 |
| O=C(NCc1nnnn1-c1ccc(Cl)cc1)c1ccc2c(c1)OCO2 | 5.87% (inactive) | 4.9 | -2.26 |
| Cc1ccccc1-c1ccc([C@H]2[C@@H](CO)N3C(=O)CN(C(=O)c4cccnc4)C[C@@H]23)cc1 | 3.51% (inactive) | 8.18 | -0.0435 |
| FC(F)(F)Oc1ccc(NC(=S)NCc2ccccc2)cc1 | -56.8% (inactive) | -77.1 | -19.9 |
| COC(=O)C1=CN(Cc2ccc(OC)c(OC)c2)C=C(C(=O)OC)C1c1cccs1 | -4.13% (inactive) | -22.2 | 6.91 |
| COCCNC(=O)/C(C#N)=C/c1nc(N(C)C)n(-c2ccc(F)cc2)c1Cl | 23.8% (inactive) | 16.1 | 2.57 |
| C[C@@H]1CCCCO[C@@H](CN(C)C(=O)Cc2ccccc2)[C@H](C)CN([C@H](C)CO)C(=O)c2cc(NC(=O)Cc3ccccc3)ccc2O1 | -4.58% (inactive) | -13.8 | -0.346 |
| O=[N+]([O-])c1cc([N+](=O)[O-])c2cccnc2c1O | -15.7% (inactive) | 19.1 | 3.26 |
| O=C(Cc1cccc2ccccc12)NNC(=O)Nc1ccc(Cl)cc1 | -29.7% (active) | -2 | -3.61 |

| SMILES | GFP signal change (wild-type ribosome) | OD600 change [%] | RFP signal change [%] |
| --- | --- | --- | --- |
| C[C@@H]1CCCCO[C@@H](CN(C)C(=O)Nc2cccc3ccccc23)[C@H](C)CN([C@H](C)CO)C(=O)c2cc(NS(C)(=O)=O)ccc2O1 | 2.97% (inactive) | -14.8 | -1.87 |
| C[C@H]1CN([C@@H](C)CO)C(=O)c2c(c3ccccc3n2C)-c2ccccc2CO[C@@H]1CN(C)CC1CCCCC1 | -7.33% (inactive) | -38.8 | 12.5 |
| COc1ccccc1NC(=O)N[C@H]1CC[C@H](CCNS(=O)(=O)c2ccc(Cl)cc2)O[C@H]1CO | -12.2% (inactive) | -10.8 | 7.75 |
| FC(F)Oc1ccc(NC(=S)NCc2ccco2)cc1Cl | -29.1% (active) | -8.22 | 5.68 |
| CNC(=O)c1cccc2nc3ccccc3nc12 | -23.6% (active) | -17.7 | -6.61 |
| C[C@@H]1CN([C@H](C)CO)C(=O)c2cc(NS(=O)(=O)c3ccccc3)ccc2O[C@H]1CN(C)S(=O)(=O)c1ccc(Cl)cc1 | -8.38% (inactive) | -11.5 | 2.44 |
| O=C(Nc1cc(F)ccc1F)N1CC(=O)N2[C@H](CO)[C@@H](c3ccc(-c4cccnc4)cc3)[C@@H]2C1 | -12% (inactive) | -3.71 | -3.33 |
| CC(C)c1ccc(NS(=O)(=O)c2cn(C)c(=O)n(C)c2=O)cc1 | 4.95% (inactive) | 14.4 | -3.23 |
| O=C(/C=C\c1cn(-c2ccccc2)nc1-c1cccs1)N1CCOCC1 | -25.3% (active) | -11.3 | -10.9 |
| COc1cc(/C=C/C(=O)N2CCc3ccccc3C2)cc(OC)c1OC | -21.8% (active) | -16.9 | 0.83 |
| CN(C)C(=O)c1ccc(-c2ccccc2[C@H]2[C@@H](CO)N(C(=O)C3CCCCC3)[C@H]2C#N)cc1 | -3.32% (inactive) | 0.601 | -4.88 |
| C[C@@H](NC(=O)C[C@@H]1CC[C@H](NC(=O)Cc2ccccn2)[C@H](CO)O1)c1ccccc1 | 1.1% (inactive) | -1.33 | 0.264 |
| CCCc1cc(=O)oc2cc(OCC(=O)Nc3ccc(CN4CCOCC4)cc3)c(Cl)cc12 | 0.107% (inactive) | 0.304 | -1.17 |
| Cc1ccccc1S(=O)(=O)N1CC(=O)N2[C@H](CO)[C@H](c3ccc(C#CCN(C)C)cc3)[C@H]2C1 | 4.6% (inactive) | 9.79 | 0.298 |
| Cc1ccc(S(=O)(=O)NCCCn2ccnc2)cc1C(=O)NC(C)C | 10.7% (inactive) | 7.94 | -1.51 |
| C=CCn1c(-c2ccccc2OCC)n[nH]c1=S | 3.63% (inactive) | 4.05 | 2.66 |
| Cn1cccc1C(=O)NNC(=O)COc1ccc(Br)cc1 | -1.7% (inactive) | 4.13 | 0.868 |
| COC(=O)CSc1nnc(NC(=O)CCc2ccccc2)s1 | 7.96% (inactive) | 5.71 | -0.746 |
| COc1ccc(C(=O)COC(=O)c2c(C)noc2C)cc1Cl | 0.365% (inactive) | -1.69 | 4.01 |
| O=C(NCCS(=O)(=O)N1CCN(c2ccccc2)CC1)c1cc(=O)c2ccccc2o1 | 1.78% (inactive) | 2.38 | -0.491 |
